Measurements as given in PubChem BioAssay (EPA / NIEHS).
“And” between values parts separate entries of the source, which are not always exact repeats. Equal entries are not always repeated. Some structures have more than one record in an assay (separate samples or runs), and their calls can disagree. The source made the active and inactive calls. How the source made its calls: active means hit-call score of the fitted dose curve at least 0.9, where 1 is the maximum; inactive means score below 0.9.

Legend:
[1] = read-out: Interleukin 17F (IL17F), IL17F (gene 112744); assay: BSK_BT_xIL17F: BioMAP Diversity Plus: BT Assay for Interleukin 17F (IL17F) Biomarker Activity (AID 2284243); details: primary human B cells with PBMC
In short: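 Luminex readout of IL-17F secretion, 24 h; cells: human B cells with PBMC; positive-direction analysis, DMSO control.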

[2] = read-out: Actin alpha 1 (ACTA1), ACTA1 (gene 58); assay: BSK_MyoF_ACTA1: BioMAP Diversity Plus: MyoF Assay for Actin alpha 1 (ACTA1) Biomarker Activity (AID 2284244); details: primary human lung fibroblasts
In short: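 alpha-SMA levels read by ELISA against DMSO baseline, 24 h post-dose, in primary human lung fibroblasts. Parallel cultures stained with 0.1% SRB after 10% TCA fixation (560 nm) to flag overt cytotoxicity.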

[3] = read-out: Interleukin 2 (IL2), IL2 (gene 3558); assay: BSK_BT_xIL2: BioMAP Diversity Plus: BT Assay for Interleukin 2 (IL2) Biomarker Activity (AID 2284245); details: primary human B cells with PBMC
In short: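 Secreted IL-2 was read by Luminex xMAP from B cells co-cultured with PBMC (human primary) 24 h post-dosing; activity was analysed as gain of signal relative to DMSO vehicle.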

[4] = read-out: Basic fibroblast growth factor (bFGF), FGF2 (gene 2247); assay: BSK_MyoF_bFGF: BioMAP Diversity Plus: MyoF Assay for Basic fibroblast growth factor (bFGF) Biomarker Activity (AID 2284246); details: primary human lung fibroblasts
In short: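 bFGF was measured by ELISA in primary human lung fibroblasts 24 h after chemical addition. Signal was analysed as positive-direction change relative to DMSO baseline.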

[5] = read-out: Collagen IV, COL4A1 (gene 1282); assay: BSK_MyoF_CollagenIV: BioMAP Diversity Plus: MyoF Assay for Collagen IV Biomarker Activity (AID 2284247); details: primary human lung fibroblasts
In short: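 Collagen IV quantified by ELISA in human lung fibroblast cultures 24 h after chemical treatment, with DMSO as baseline. Parallel SRB staining (0.1% SRB after TCA fixation, 560 nm) flags overt cytotoxicity.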

[6] = read-out: Monokine induced gamma interferon (MIG), CXCL9 (gene 4283); assay: BSK_KF3CT_MIG: BioMAP Diversity Plus: KF3CT Assay for Monokine induced gamma interferon (MIG) Biomarker Activity (AID 2284248); details: primary human keratinocytes with fibroblasts
In short: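 MIG in dosed human skin co-cultures was measured by ELISA at 24 h, relative to DMSO.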

[7] = read-out: Collagen I, COL1A1 (gene 1277); assay: BSK_hDFCGF_CollagenI: BioMAP Diversity Plus: hDFCGF Assay for Collagen I Biomarker Activity (AID 2284250); details: primary human foreskin fibroblasts
In short: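 Collagen I quantified by ELISA 24 h after chemical dosing of human dermal fibroblast primary cells, with parallel SRB staining (0.1%, TCA-fixed, 560 nm) for overt cytotoxicity.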

[8] = read-out: Interferon-inducible T-cell alpha chemoattractant (ITAC), CXCL11 (gene 6373); assay: BSK_hDFCGF_ITAC: BioMAP Diversity Plus: hDFCGF Assay for Interferon-inducible T-cell alpha chemoattractant (ITAC) Biomarker Activity (AID 2284251); details: primary human foreskin fibroblasts
In short: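 Chemical dosing of primary human foreskin fibroblast cultures preceded ELISA measurement of I-TAC at 24 h. Response was analysed in the positive direction using DMSO as baseline, while parallel SRB staining measured cytotoxicity.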

Measured: AC50

CSCCC=O
inactive: [1] | [2] | [3] | [4] | [5]

C=C(C)[C@H]1CC=C(C)C(=O)C1
inactive: [1] | [2] | [3] | [4] | [5]

CC(C)(N=C=O)c1cccc(C(C)(C)N=C=O)c1
inactive: [1] | [2] | [3] | [4] | [5]

CCCCCCC(CO)CCCC (stereo not drawn)
active: [6] 35.5 µM | [7] 36.4 µM and 30.8 µM | [8] 33.1 µM and 34.8 µM

CCCCCCCCCCCCCCCC(=O)OC/C=C(C)/C=C/C=C(C)/C=C/C1=C(C)CCCC1(C)C
inactive: [1] | [2] | [3] | [4] | [5]

C=CC(C)(O)CCC=C(C)C (stereo not drawn)
inactive: [6] | [7] | [8]

O=C(Nc1ccc2c(O)c(N=Nc3ccc(N=Nc4ccc(S(=O)(=O)O)cc4)cc3)c(S(=O)(=O)O)cc2c1)c1ccccc1
inactive: [6] | [7]
active: [8] 32.3 µM and 27.1 µM

c1ccc2cc(Nc3ccc(Nc4ccc5ccccc5c4)cc3)ccc2c1
inactive: [1] | [2] | [3] | [4] | [5]

CC(C=O)Cc1ccc(C(C)(C)C)cc1 (stereo not drawn)
active: [2] 31.6 µM
inactive: [1] | [3] | [4] | [5]

C1=CC2C3C=CC(C3)C2C1 (stereo not drawn)
inactive: [1] | [2] | [3] | [4] | [5]

CC(CN=Cc1ccccc1O)N=Cc1ccccc1O (stereo not drawn)
inactive: [6] | [7] | [8]

c1ccc(CCc2ccccc2)cc1
active: [2] 13.7 µM | [4] 30.4 µM | [5] 31.5 µM
inactive: [1] | [3]

CC(C)(C)CC(C)(C)c1ccc(OCCOCC[N+](C)(C)Cc2ccccc2)cc1
active: [1] 8.64 µM | [2] 8.1 µM | [3] 6.28 µM | [4] 8.49 µM | [5] 8.51 µM

O=C1c2ccccc2C(=O)c2c(O)ccc(O)c21
active: [1] 9.01 µM | [3] 3.97 µM
inactive: [2] | [4] | [5]

O=CN1CCOCC1
inactive: [6] | [7] | [8]

CC1(C)CCC[C@]2(C)[C@H]3CCO[C@]3(C)CC[C@@H]12
inactive: [7]
active: [6] 36.6 µM and 36.2 µM | [7] 18.7 µM | [8] 30.5 µM and 30.9 µM

CCOC(=O)C(C#N)=C(c1ccccc1)c1ccccc1
active: [8] 26.1 µM
inactive: [6] | [7] | [8]

CCCCN(CCCC)C(=O)N(CCCC)CCCC
active: [1] 29 µM | [2] 6.35 µM | [3] 32.5 µM | [4] 10.1 µM | [5] 8.89 µM
